Source: PubChem
ELG1 genotox: inducers of genotoxicity in HEK293T ELG1-luciferase cells. HEK293T ELG1-luciferase reporter, luminescence, 16 h. Potency, µM (top dose mostly 46 µM), most hits filed as activators. 330,000 compounds, 1.3% hits. AID 504466; also: nearly all actives have a fitted effect of over 60% in size
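Quantitative HTS format in 1536-well plates. HEK293T ELG1-luciferase reporter cells receive test compound and are incubated 16 hr at 37 °C, 5% CO2; ONE-Glo added, 30 min room temperature, then luminescence read.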
FLuc modulator: counter-screen for miR-21 project: firefly luciferase inhibitors or activators | P08659 | Potency, µM (top dose mostly 57.5 µM), actives largely listed as inhibitors | AID 588342 | 360,000 compounds, 6.9% hits | purified FLuc, Km substrates, luminescence inhibition; also: nearly all actives have a fitted effect of over 55% in size
Target sequence (P08659 whole entry, looked up): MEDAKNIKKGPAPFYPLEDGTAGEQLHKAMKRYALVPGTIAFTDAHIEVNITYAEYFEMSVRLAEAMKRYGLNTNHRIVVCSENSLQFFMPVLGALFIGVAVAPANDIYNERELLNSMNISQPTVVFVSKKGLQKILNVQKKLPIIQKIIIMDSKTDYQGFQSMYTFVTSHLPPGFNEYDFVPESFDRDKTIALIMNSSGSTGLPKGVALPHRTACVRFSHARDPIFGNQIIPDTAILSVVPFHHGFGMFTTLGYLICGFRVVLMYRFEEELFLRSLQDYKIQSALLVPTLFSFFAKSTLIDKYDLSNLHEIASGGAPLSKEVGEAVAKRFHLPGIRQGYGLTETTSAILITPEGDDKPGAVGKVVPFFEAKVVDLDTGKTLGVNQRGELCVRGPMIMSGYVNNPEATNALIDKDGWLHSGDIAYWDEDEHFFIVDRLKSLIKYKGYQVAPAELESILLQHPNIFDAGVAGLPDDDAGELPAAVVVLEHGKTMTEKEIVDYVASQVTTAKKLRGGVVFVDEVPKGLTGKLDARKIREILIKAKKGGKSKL
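Purified P. pyralis luciferase (10nM final) with 10uM D-luciferin and 10uM ATP (Km levels) in 50mM Tris acetate pH 7.5, 10mM Mg acetate, 0.01% Tween-20, 0.05% BSA; qHTS 6-point titration, ~60 µM downward; luminescence read.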
Rab9 prom act: activates the Rab9 promoter | Huh7 Rab9 promoter-luciferase reporter, luminescence, 24 h | 320,000 compounds, 2.8% hits | Potency, µM (titrated, usually from 9.22 µM), hits mostly activators; also: nearly all actives have a fitted effect of over 60% in size
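Cells were plated at 1500 per well in reduced-serum medium with 10% FBS and left 2 h. Compound in DMSO was then added for 24 h at 37 °C. Reporter signal was read by luminescence after 10 min with luciferase detection reagent.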
SMN2 splice up: increases expression of the SMN2 splice variant. Potency, µM (doses to about 46.1 µM), actives largely listed as activators. 210,000 compounds, 2.8% hits. AID 1458. HEK293 SMN2-luciferase splicing reporter, luminescence, 30-36 h; also: nearly all actives have a fitted effect of over 55% in size
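HEK293 cells carry an SMN2 […]–luciferase reporter in which exon 7 inclusion puts luciferase in frame. Cells were plated 10-12 h before compound addition, then incubated 30-36 h at 37C. ONE-Glo luminescence was read; sodium butyrate at 4.5 mM final served as control.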
KinaseGlo FLuc: blocks Kinase-Glo luciferase, a counter-screen artifact | Q27757 | Kinase-Glo luciferase, ATP luminescence, 8 min | Potency, µM (doses to about 38.3 µM), actives largely listed as inhibitors | 200,000 compounds, 0.28% hits; also: nearly all actives have a fitted effect of over 60% in size
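Kinase-Glo luciferase light output from ATP and luciferin was measured with 10 uM ATP, within the enzyme's linear range. Buffer: 50 mM imidazole pH 7.2, 50 mM KCl, 7 mM MgCl2, 0.01% Tween 20, 0.05% BSA; luminescence read after 8 min at ambient temperature.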
NPC1 prom act: activates the NPC1 promoter. Huh7 NPC1 promoter luciferase reporter, 24 h. Potency, µM (doses to about 9.22 µM), most hits filed as activators. 320,000 compounds, 2.4% hits. AID 485313; also: nearly all actives have a fitted effect of over 60% in size
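Huh7 reporter cells (NPC1 promoter driving luciferase) are dosed with compound for 24 h at 37 °C, 5% CO2; luciferase detection reagent is then added and luminescence measured after 10 min at ambient temperature.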
Hits are given with their value; . = inactive; ? = inconclusive; / = no result given; [ ] = remark or other dose. Sampled rows, rich in hits. Any-hit rate of the full collection: about 7.4%. Calls follow the shape of the dose curve; as a rule, active = well fitted curve in the direction sought with a large enough effect; inconclusive = small, poorly fitted or top-dose-only effect, or another doubt; inactive = no such curve, though single readings can be large; an effect the other way counts as inactive or inconclusive.

SMILES | ELG1 genotox | FLuc modulator | Rab9 prom act | SMN2 splice up | KinaseGlo FLuc | NPC1 prom act
CN(C)c1ccc(NC(=O)Oc2ccccc2)cc1 | ? | 3µM | . | . | . | .
O=c1[nH]c(=S)[nH]c(O)c1N=Nc1ccc(S(=O)(=O)N2CCOCC2)cc1 | . | . | . | / | / | .
CC1CCN(C(=O)COC(=O)c2cn(C)c3ccccc23)CC1 | . | 24µM | . | / | / | .
c1nc[nH]n1 | / | / | / | . | / | /
N=C1c2ccccc2CN1CC(=O)c1ccccc1 | ? | 15µM | ? | 11µM | . | .
COC(=O)[C@@H]1C[C@H]1[C@@H](NP(=O)(c1ccccc1)c1ccccc1)c1ccccc1 | 18µM | . | . | 10µM | . | .
CC(Cc1ccccc1)NC(=O)NC(C)Cc1ccccc1 (configuration not stated) | 12µM | 13µM | 2.8µM | / | . | ?
CN1CCN(C(=O)COc2ccc(-c3nc4ccccc4s3)cc2)CC1 | ? | 0.15µM | 0.32µM | 4µM | . | 0.63µM
Oc1cccc(Cl)c1 | / | / | / | . | / | /
CCC(=O)Oc1ccc(C(=O)Nc2cccc(C(=O)c3ccccc3)c2)cc1 | . | 17µM | . | . | . | .
CCCCCCOc1ccc(CN2CCN(C)CC2)cc1 | 5.8µM | 6.7µM | ? | . | . | ?
O=c1[nH]c(=O)n(-c2ccc(F)cc2)c(O)c1/C=C1\C=Nc2ccccc21 | . | . | . | / | / | .
Cc1ccc(N)c(C)c1 | . | . | . | . | / | .
CNC(=O)c1cccn(Cc2ccc(C(F)(F)F)cc2)c1=O | 18µM | . | . | . | . | .
CCN(CC)C(=O)c1ccc(NC(=O)c2c(C)noc2C)cc1 | . | . | . | / | / | .
CCC12CCN(Cc3ccc(F)cc3)CC1Oc1c(O)cccc12 (configuration not stated) | / | . | / | / | / | /
c1ccc(OP(Oc2ccccc2)Oc2ccccc2)cc1 | / | / | / | . | / | /
Cc1cc(SCc2sc(-c3ccc(C(F)(F)F)c(F)c3)nc2C)ccc1OCC(=O)O | / | / | / | . | . | /
CC[C@@]1(O)CC(O)c2c(cc3c(c2O)C(=O)c2c(O)ccc(O)c2C3=O)C1C(=O)OC (some centres not stated) | / | / | / | . | . | /
COc1ccc(C(=O)CCNc2ccc(F)cc2)cc1 | ? | ? | 2.8µM | / | / | ?
N#CCBr | / | / | / | . | / | /
C[C@@H]1[C@@H](C)N1C[C@H](O)Cn1ccnc1[N+](=O)[O-] (some centres not stated) | / | / | / | .[9.22 µM] | .[7.66 µM] | /
O=c1[nH]c(O)c(N=Nc2ccc3c(c2)OCCO3)c(=O)[nH]1 | ? | 1.5µM | . | . | ? | .
N/C(=N\N=C/c1ccc(-c2ccc(O)c(C(=O)O)c2)o1)N[N+](=O)[O-] | . | 27µM | . | . | . | .
COc1ccc(-c2cc(=O)c3cc(OCC(=O)OC(C)C)ccc3o2)cc1 | / | 1.9µM | / | . | / | /
SMILES | ELG1 genotox | FLuc modulator | Rab9 prom act | SMN2 splice up | KinaseGlo FLuc | NPC1 prom act
CC(=O)Nc1ccccc1C(=O)OCC(=O)c1ccc2c(c1)OCCO2 | . | 0.76µM | 3.5µM | / | / | ?
O=C(CN1CCCCC1)c1ccccc1F | . | . | . | . | . | .
O=C(O)Cn1cc(/C=C2\C(=O)NC(=O)N(Cc3ccco3)C2=O)c2ccccc21 | . | 17µM | . | . | . | .
C/C=C1/C[N@@+]2(C)CC[C@]34C(=C(C=O)[C@H]1C[C@H]32)Nc1ccccc14 | / | / | / | . | / | /
CN(C)CCCc1cccnc1 | / | / | / | .[9.22 µM] | .[7.66 µM] | /
c1ccc2c([C@@H]3CCN(CCN4CCOCC4)C3)c[nH]c2c1 | / | / | / | .[9.22 µM] | .[7.66 µM] | /
CCC(=Nc1cc(OC)ccc1OC)c1c(O)[nH]c(=O)[nH]c1=O | . | . | . | . | . | .
COc1ccccc1NC(=O)c1oc2ccccc2c1NC(=O)c1ccccc1C(F)(F)F | / | 11µM | / | . | / | /
O=C1NC(=O)C(=Cc2ccc(-c3ccccc3[N+](=O)[O-])o2)C(=O)N1 | . | ? | . | / | / | .
Cc1cc(/C=C2\C(=O)NC(=O)N(c3ccc(F)cc3)C2=O)c(C)n1-c1cccc(C(=O)O)c1 | . | ? | . | / | . | .
CC1=NN(c2ccccc2)C(=O)C1/C=C1/C(=O)NC(=O)N(c2cc(C)cc(C)c2)C1=O (configuration not stated) | . | 17µM | . | . | . | .
Cc1ccc(C(=O)n2c(N)nc3ccccc32)cc1 | 0.21µM | 0.19µM | 0.1µM | 0.4µM | 11µM | ?
